From PubChem BioAssay AID1851 (National Center for Advancing Translational Sciences (NCATS), 2009)
The whole screen tested about 16,000 compounds, of which about 5,800 (36%) were called active. Another 23% or so got no clear call; they are omitted. Calls come from the whole dose curve; as a rule, active = well fitted curve in the direction sought with a large enough effect; inconclusive = small, poorly fitted or top-dose-only effect, or effect the other way; inactive = no such curve, though single readings can be large or run the other way. This is one part of the list.

Biological target: Cytochrome P450 2C19 (Homo sapiens) (UniProt P33261)
Assay: Cytochrome panel assay with activity outcomes
Details: recombinant CYP, pro-luciferin dealkylation, luminescence, p450-cyp2c19; series mostly up to 57.1 µM; activity, negative = inhibition: at the top concentration
% is set by controls: 0 for no effect and ±100 for the full control effect.

Sequence of Cytochrome P450 2C19 (Homo sapiens) (P33261 whole entry, looked up): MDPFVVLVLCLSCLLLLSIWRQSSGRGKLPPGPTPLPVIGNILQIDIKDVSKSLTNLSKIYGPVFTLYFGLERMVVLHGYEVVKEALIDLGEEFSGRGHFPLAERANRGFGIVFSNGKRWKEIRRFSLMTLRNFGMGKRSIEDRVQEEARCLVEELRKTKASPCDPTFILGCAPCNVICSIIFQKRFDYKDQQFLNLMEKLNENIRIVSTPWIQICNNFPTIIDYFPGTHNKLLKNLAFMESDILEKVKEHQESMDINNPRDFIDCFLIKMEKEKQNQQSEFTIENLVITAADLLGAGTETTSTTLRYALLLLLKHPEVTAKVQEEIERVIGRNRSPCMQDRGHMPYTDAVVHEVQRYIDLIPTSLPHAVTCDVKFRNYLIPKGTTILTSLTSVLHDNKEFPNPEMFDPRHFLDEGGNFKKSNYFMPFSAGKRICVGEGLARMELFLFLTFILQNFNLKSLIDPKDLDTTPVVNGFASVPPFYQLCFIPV

AC50, active:
CCn1c(SCc2cccc(C)c2)nnc1-c1ccc(C)cc1 2240 nM
COc1cccc(-c2[nH]nc3c2C(c2ccc(C)o2)C(C#N)=C(N)O3)c1 (configuration not stated) 1780 nM
COc1ccc(C(=S)Nc2ccccc2)cc1 3980 nM
Cc1cc(C)n(-c2cc(N3CCN(C(=O)c4ccc(C(C)(C)C)cc4)CC3)ccc2[N+](=O)[O-])n1 2820 nM
CN(C/C=C\c1ccccc1)Cc1cccc2ccccc12 501 nM
COc1ccccc1/C=C/C(=O)c1c2c(c(C)[nH]c1=O)CCCC2 7940 nM
COc1ccccc1/C=C/C(=O)c1ccc(Cl)cc1 2240 nM
COc1ccc2ccccc2c1/C=C\C(=O)c1ccccc1 316 nM
O=C(CSc1nnc(CNc2ccc(F)cc2)o1)OC1CCCCC1 11200 nM
CCC(Sc1nc2cc3c(cc2c(=O)n1Cc1ccco1)OCO3)C(=O)Nc1ccccc1OC (configuration not stated) 2510 nM
CCOc1ccc(C(Nc2ccc(C)cc2)P2(=O)OCC(C)(C)CO2)cc1 (configuration not stated) 25100 nM
O=C(CSc1n[nH]c(-c2ccccc2O)n1)N1CCCc2ccccc21 2510 nM
Cc1ccc(OCCCC(=O)N2CCOCC2)cc1 1410 nM
O=C(COC(=O)c1cccc(S(=O)(=O)N2CCN(c3ccccc3)CC2)c1)NCc1ccco1 708 nM
COc1ccccc1CNc1cc(-c2ccccc2C)ncn1 1000 nM

activity, negative = inhibition, inactive:
C[C@H](Nc1ncnc2sc3c(c12)CCC3)C(=O)O -27.4%
O=C(O)CCc1ccc(-c2ccc(Cl)cc2)n1CCC(=O)O -23.8%
O=[N+]([O-])c1ccc(N2CCOCC2)nc1 -21.3%
N#Cc1cccc(-c2nc3cnc(Oc4cccc(Cl)c4)nc3n(C3CC3)c2=O)c1 -30.1%
COCCn1nc2cc(C(=O)NCC34CC5CC(CC(C5)C3)C4)ccc2c1OC -28.7%
Nc1ncnc2c1nc(Sc1ccc(Cl)cc1)n2[C@@H]1O[C@H]2COP(=O)(O)O[C@@H]2[C@H]1O -24.6%
O=C(O)[C@@H]1[C@@H](C(=O)NCc2cccnc2)[C@@H]2C=C[C@@H]1O2 6.83% [at 11.4 µM]
Cc1c(S(=O)(=O)O)ccc(N=Nc2c(O)c(C(=O)O)cc3ccccc23)c1Cl 14.5% [at 11.4 µM]
CCOc1c2ccc(C(=O)NCc3ccco3)cc2nn1CC -25.6%
CCCN1CCN(CCCNC(=O)Cn2nc(-c3ccc(C)cc3)ccc2=O)CC1 -22.7%
O=C(CSc1nc(-c2ccccc2)nc2ccccc12)Nc1nccs1 -22.4%
Nc1nc(N)c2[nH]cnc2n1 (tested in a mixture with another compound) 6.99% [at 11.4 µM]
CC(C)CC(=O)N[C@H](C(=O)N[C@H](C(=O)N[C@@H](CC(C)C)[C@H](O)CC(=O)N[C@@H](C)C(=O)N[C@@H](CC(C)C)[C@H](O)CC(=O)O)C(C)C)C(C)C -5.61% [at 25.6 µM]
Oc1ccc(Cc2nccc3cc(O)c(O)cc23)cc1O -17.6% [at 11.4 µM]
CO[C@@H]1COC(=O)C/C=C\[C@@H](C)[C@@H]2C=C[C@H](O)[C@@H](COC(=O)CCC[C@H]1C)O2 -8.99% [at 11.4 µM]
O=C(O)/C(=C\c1ccccc1)Cc1ccccc1 -14.2% [at 11.4 µM]
NC[C@@H]1O[C@H](O[C@@H]2[C@H](O[C@@H]3O[C@H](CO)[C@@H](COC[C@H]4O[C@@H](CN)[C@@H](O)[C@@H](O)[C@@H]4N)[C@@H]3O)[C@@H](O)[C@@H](N)C[C@H]2N)[C@@H](N)[C@H](O)[C@@H]1O 20.1% [at 25.6 µM]
C=CC[C@@H]1C=C[C@H](O/N=C(\C)CCN2CCCc3nc(C)c(C)cc32)[C@H](CO)O1 29.1% [at 11.4 µM]
Cc1cc(C2(c3cc(C)c(O)c(C(=O)O)c3)OS(=O)(=O)c3ccccc32)cc(C(=O)O)c1O 12.7% [at 11.4 µM]
C[N+](C)(C)/N=C\c1ccc(O)c(O)c1 12.7% [at 11.4 µM]
CSc1cccc(NC(=O)OC2CCCCCCCCCCC2)c1 -41.3% [at 11.4 µM]
CC(=O)Nc1c(I)c(C(=O)N[C@H]2[C@@H](O)[C@H](O)[C@H](CO)O[C@@H]2O)c(I)c(N(C)C(C)=O)c1I 12.2% [at 25.6 µM]
Cc1ccc(S(=O)(=O)N[C@H]2COC(=O)C/C=C\[C@@H](C)[C@H](NS(=O)(=O)c3ccc(C)cc3)COC(=O)C/C=C\[C@H]2C)cc1 30.4% [at 11.4 µM]
Nc1nc2c(c(=O)[nH]1)N[C@H](CCNc1ccc(C(=O)O)cc1)CN2 0.2% [at 11.4 µM]
c1ccc(CCNCc2ccco2)nc1 -13.9% [at 11.4 µM]
Cc1ccc(N=Nc2ccc(N)cc2C)c(S(N)(=O)=O)c1 1.27% [at 11.4 µM]
NS(=O)(=O)c1cc(Br)c(N=Nc2ccc(O)c3ncccc23)c(Br)c1 -10.5% [at 11.4 µM]
